Source: PubChem BioAssay (National Center for Advancing Translational Sciences (NCATS))
In the library only some 7.8% were active in any assay of this set; here they are far more common.
Marburg entry inh: inhibitors of Marburg virus binding or cell entry. Marburg virus pseudotyped entry inhibition, cell reporter. Potency, µM (highest dose often 37.8 µM), without a hit: top-dose activity change, negative = inhibition, usual class: inhibitors. hit rate 1.8% among 300,000; calls by dose curve; tested in HEK293 cells; note: potency is the fitted concentration of half-maximal effect
Vaccinia Venus: vaccinia inhibition (Venus reporter) | Potency, µM (top dose mostly 36.5 µM), for inactives: at the top dose activity change, negative = inhibition, usual class: inhibitors | AID 720580 | Vaccinia virus Venus reporter expression, fluorescence | hit rate 0.46% among 330,000; calls by dose curve; tested in A549 cells; note: potency is the fitted concentration of half-maximal effect; nearly all actives have a fitted effect of over 30% in size
HCV inhibitor: blocks hepatitis C virus; Huh7.5.1 HCVcc-Cre infection, luciferase reporter, 44 h; Potency, µM (top dose mostly 41.8 µM), for the others: top-dose activity change, negative = inhibition, most hits filed as inhibitors; hit rate 3.4% among 340,000; active = well fitted inhibition curve with a large enough effect; inconclusive = small, poorly fitted or top-dose-only effect, or another doubt; inactive = no such curve, though single readings can be large or run the other way; note: potency is the fitted concentration of half-maximal effect
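Infectious HCVcc-Cre (~0.5 moi) was added to cells just after compound, with cells seeded 4 h earlier at 1,000 per well. Luciferase activity after 44 h culture reported infection; substrate was incubated 15 min at room temperature before reading.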
HCMV antiviral: inhibitors of human cytomegalovirus. activity change, negative = inhibition, % at 57.5 µM. AID 1259415. hit rate 4.5% among 410,000. HFF cells, HCMV-luciferase reporter, 72 h; hits give low values; in the data active = activity change below about -60%; inconclusive = no clear call, values can overlap the other calls; inactive = above about -39%
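Two compound doses tested in HFFs infected with HCMV-luciferase, MOI 1 PFU/cell, 72 h at 37C. Lysate luminescence read with OneGlo; data normalized against buffer-only and 10uM Salinomycin inhibitor controls.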
Vaccinia mCherry: inhibitors of vaccinia virus infection (mCherry reporter signal). hit rate 0.63% among 310,000. Vaccinia virus mCherry reporter infection, fluorescence. Potency, µM (top dose mostly 36.5 µM), without a hit: at the highest dose activity change, negative = inhibition, hits mostly inhibitors; calls by dose curve; tested in A549 cells; note: potency is the fitted concentration of half-maximal effect; nearly all actives have a fitted effect of over 35% in size
Lassa entry inh: Lassa virus entry inhibition; Lassa virus pseudotype entry inhibition, cell reporter; Potency, µM (highest dose often 37.9 µM), for the others: top-dose activity change, negative = inhibition, actives largely listed as inhibitors; hit rate 1.2% among 300,000; AID 540256; calls by dose curve; tested in HEK293 cells; note: potency is the fitted concentration of half-maximal effect; nearly all actives have a fitted effect of over 50% in size
* hit, by the source's call; i = inactive; ? = inconclusive; . = no result shown; [ ] = dose if it differs, or a comment. % is set by controls: 0 for no effect and ±100 for the full control effect.

SMILES	Marburg entry inh	Vaccinia Venus	HCV inhibitor	HCMV antiviral	Vaccinia mCherry	Lassa entry inh
CCCN(CCC)[C@H]1CCc2ccc(O)cc2C1	-15%	.	.	.	.	.
COc1cc(C2CC(=O)N(c3ccccc3)C3=C2C(=O)OC3)cc(OC)c1OC (stereo not given)	1%[46.1 µM]	3%	.	-6	5%	10%[46.1 µM]
COc1ccccc1N(CC(=O)NCc1ccco1)S(C)(=O)=O	?	5%	15%	1	-1%	1%
Cc1ccnc(NC(=O)c2ccc([N+](=O)[O-])s2)c1	.	.	3.5µM*	28	.	.
COc1cc2ccccc2cc1C(=O)Nc1ccc(C)cc1	.	.	?	272	.	.
Cc1c(NC(=O)COC(=O)COc2ccc(Nc3ccccc3)cc2)c(=O)n(-c2ccccc2)n1C	?	11%	16%	-3	-18%	-10%
Cc1cc(C)cc(NC(=O)Cn2nnc(C(=O)Nc3cc(C)cc(C)c3)c2N)c1	-30%[46.1 µM]	-18%	.	-83*	-11%	-17%[46.1 µM]
Cc1cc(/C=N/NC(N)=S)c(C)n1-c1ccc(Cl)cc1	?	.	?	-21	.	?
CCN(Cc1ccc(C#CCCO)cc1)CC1CCCN(CCc2cccc(OC)c2)C1 (stereo not given)	.	.	11µM*	-18	.	.
CCC1CCc2c(sc3nc(SCC(=O)NCc4ccco4)n(-c4ccccc4)c(=O)c23)C1 (stereo not given)	?	11%	-1%	-75*	.	-22%
CC(C)C[C@@H]1COc2cc(N3CC[C@H](O)C3)ccc2S(=O)(=O)N1	.	-4%	.	0	-1%	.
Cc1ccc(C(C(=O)NC(C)(C)C)N(CCCN2CCOCC2)C(=O)c2ccc(-c3ccccc3)[nH]2)o1 (stereo not given)	-3%[46.1 µM]	-1%	13%	-74*	-2%	12%
Cc1ccc2c(Cl)cc(Cl)c(OCC(=O)NC(C)(C)C)c2n1	.	.	22µM*	4	.	.
O=C(Nc1ccc(OCC(F)(F)C(F)F)c(C(F)(F)F)c1)c1ccccc1O	?	10µM*	6.3µM*	-97*	?	?
O=C(CCc1c[nH]c2ccccc12)N1CCC(n2c(C3CCCO3)nc3cc(C(F)(F)F)ccc32)CC1 (stereo not given)	.	2%	.	.	2%	.
Cc1cc2c3c(c1)C1(C(=O)N3C(C)(C)CC2C)C(C#N)=C(N)Oc2cc(O)ccc21 (stereo not given)	-3%	.	?	-40	.	-9%
Fc1ccc(NCc2nnc3n2CCCCC3)cc1Cl	.	-3%	.	7	-5%	-22%[46.1 µM]
CCOC(=O)C(=O)Nc1ccc(OCc2ccccc2)cc1	10%	29%	24%	-18	i	19%
Cc1no[n+]([O-])c1COc1cccc(/C=N/Nc2nncn2N)c1	.	.	4%	-82*	.	.
Cn1c(C(=O)N2CCCC(C(=O)NCCc3ccccc3)C2)cc2sccc21 (stereo not given)	?	-16%	?	-97*	-2%	?
CCOC(=O)C1=C(C)NC(=O)NC1c1ccc(-c2ccccc2F)o1 (stereo not given)	-11%	-17%	?	-61*	-20%	?
CN1CCN(c2ccc(Nc3cc4c(cn3)cc(-c3cccc(F)c3)n4C)cc2)CC1	.	.	.	-21	.	.
CCN(c1ccccc1)S(=O)(=O)c1ccc(C(=O)Nc2nnc(CSC)o2)cc1	.	?	?	-95*	?	.
CCOC(=O)C(CC)/C(C)=N\NC(=O)c1ccccc1O (stereo not given)	?	?	11%	-90*	?	-19%
Cc1ccc(NS(=O)(=O)c2ccc(C(=O)N3CCN(c4ncccn4)CC3)cc2)cc1	?	?	?	-77*	-14%	7.9µM*
SMILES	Marburg entry inh	Vaccinia Venus	HCV inhibitor	HCMV antiviral	Vaccinia mCherry	Lassa entry inh
Clc1cccc(CNc2nnnn2-c2ccccc2)c1	?	-23%	?	-84*	-25%	-2%
CCc1ccc(-n2c(=O)c3cccnc3n2CC(=O)Nc2cc(F)ccc2F)cc1	.	-7%[7.34 µM]	.	-15	-11%[7.34 µM]	?
O=c1cc(C(F)(F)F)[nH]c2ccc(C(F)(F)F)cc12	?	?	?	-97*	-28%	?
N=c1n(CCO)c2ccccc2n1Cc1ccccc1Cl	?	-24%	22µM*	-10	-12%	?
COc1ccccc1C(=O)Nc1ccccc1OCc1cc(=O)n2ccccc2n1	.	4%	.	-13	-14%	-9%[46.1 µM]
C/C(=N/NC(=O)c1cccs1)c1ccc(NC(=O)COc2ccc(Cl)cc2)cc1	?	10%	?	-14	3%	10µM*
COc1cc(N/N=C(\C)c2ccc(O)c(C)c2)nc(-c2ccccc2)n1	?	-20%	?	-90*	?	?
CC(C)(C)c1ccc(N/N=C(\C#N)S(=O)(=O)C(C)(C)C)cc1	10µM*	-5%	?	?	-16%	?
O=C(COc1ccccc1Cl)OCc1cc(=O)n2nc(-c3cccs3)sc2n1	.	1%	.	20	-9%	-17%[46.1 µM]
COc1cc(/C=C/C(=O)OCC(=O)c2c(N)n(C)c(=O)n(C)c2=O)ccc1OCC#N	6.3µM*	-24%	?	20	-17%	?
Clc1cccc(CN2CCc3c([nH]c4ccccc34)C2)c1	8.9µM*	-28%	?	57	?	?
Cc1ccc(C(=O)Nc2ncc3c(Cl)cccc3n2)cc1	?	-18%	-25%	-90*	-9%	?
C=CCNC(=O)[C@@]1(Sc2ccc(OC)cc2)CC(=O)N[C@@H]1c1ccc(OC)cc1	.	.	.	-24	.	.
CCc1ccc(OCC(=O)N(Cc2ccco2)Cc2ccco2)cc1	-8%[46.1 µM]	-12%	.	-3	-6%	11%[46.1 µM]
CCOc1ccccc1NC(=O)CN1CCC(NC(=O)c2ccccc2C)CC1	-22%[46.1 µM]	-8%	?	-9	16%	-5%
CCN(CC)C(=O)CC(c1ccc(F)cc1)c1ccc(OC)cc1 (stereo not given)	-25%	-13%	-9%	-67*	-20%	-24%
CN1C(=O)C2(c3ccccc31)N(C)CC(c1ccccc1)C21SC(=S)N(Cc2ccco2)C1=O (stereo not given)	?	-7%	10µM*	-62*	i	?
Cc1cccc(C)c1NC(=O)N1CCN(c2nc3ccccc3s2)CC1	?	.	?	-70*	.	?
COc1ccccc1N1CCN(CCCNC(=O)c2cnn(-c3ccccc3)c2C2CCN(C(=O)OC(C)(C)C)CC2)CC1	.	-27%	.	?	-26%	?
COc1c(C(N)=O)cc(-c2ccc(Cl)cc2)cc1-c1ccc(S(N)(=O)=O)cc1	.	.	.	.	.	25µM*
O=C(Cc1ccc(F)cc1)Nc1cccc(-c2nc3cccnc3s2)c1	?	-6%	.	?	-11%	-14%[46.1 µM]
O=C(Nc1cccc2cccnc12)c1ccc(Cl)cc1Cl	.	.	?	59	.	.
COc1ccc(-c2noc(C3CCCN(C(=O)c4ccccc4)C3)n2)cc1 (stereo not given)	.	-7%[7.34 µM]	?	-7	-11%[7.34 µM]	.
